The record followed here is PubChem BioAssay (Tox21).

Experiment [1] is described as follows: qHTS assay to identify small molecule agonists of H2AX (AID 1224845; active means well fitted activation curve with a large enough effect in the signal ratio in the repeat runs, not every such curve was filed as active; the % refers to the signal ratio). Summed up: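 Phospho-H2AX Ser139 measured by HTRF (ex 320 nm; em 665 and 620 nm) after 24 hr antibody incubation. Compounds, 15 concentrations, 0.76% DMSO, were applied to CHO-K1 cells for 3hr at 37C before lysis.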
On the technique in general: qHTS replaces the single test concentration by a dilution series.

A short description of experiment [2]: qHTS assay to identify small molecule agonists of the hypoxia (HIF-1) signaling pathway (AID 1224846; active means well fitted activation curve with a large enough effect in the signal ratio in the repeat runs, not every such curve was filed as active; the % refers to the signal ratio). Summed up: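 HRE-bla ME-180 beta-lactamase reporter cells in medium with 0.5% dialyzed FBS, pre-incubated 5 h then exposed to compounds 17 h at 37C, 5% CO2; reporter induction read with CCF4-AM FRET substrate.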
A short description of experiment [3]: qHTS assay to identify small molecule agonists of H2AX - cell viability counter screen (AID 1224847; calls by dose curve; further: nearly all actives have a fitted effect of over 30% in size; further: potency means the concentration at half of the fitted maximal effect). In a few lines: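 Read-out: CellTiter-Glo luminescence, 30 min RT. Cells: wild-type CHO-K1, 1000/well, 10% FBS, plated overnight at 37C. Treatment: 15 concentrations, 3 hr, 37C, 0.76% DMSO.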
Experiment [4] can be described thus: qHTS assay to identify small molecule antagonists of the estrogen related receptor (ERR) signaling pathway from Tox21 library (AID 1224848). Further: nearly all actives have a fitted effect of over 50% in size. Further: potency means the concentration at half of the fitted maximal effect. Summed up: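 Reading was by luminescence 30 min after ONE-Glo addition. Before that, ERR cells at 2,000 per well had rested 6 h at 37 C/5% CO2 and then received pin-tooled compounds in DMSO for 18 h at 37 C.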
The nature of experiment [5]: qHTS assay to identify small molecule agonists of the estrogen related receptor (ERR) signaling pathway from Tox21 library (AID 1224849; calls by dose curve; further: nearly all actives have a fitted effect of over 15% in size). Particulars: ERR reporter cell line, ONE-Glo luciferase, 18 h; at 92.4 µM (top of the series) unless noted. Summed up: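 ERR reporter cells (NTP line) pre-incubated 6 hours at 37 C, then exposed to compounds for 18 hours at 37 C. ONE-Glo luciferase luminescence was read after 30 minutes at room temperature.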

The nature of experiment [6]: qHTS RealTime-Glo MT Cell Viability Assay in HepG2 cells - 24 hour (AID 1224867). Further: nearly all actives have a fitted effect of over 50% in size. Summed up:
(§1)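 Tox21 10K library screened in qHTS format on HepG2 cells carrying RealTime-Glo reagents. Compounds were added after a 5 h preincubation, and the luminescent signal from continuous culture was measured repeatedly during 40 h treatment.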

The nature of experiment [7]: qHTS RealTime-Glo MT Cell Viability Assay in HEK293 cells - 32 hour (AID 1224868). Further: top concentration of the series differs between compounds; nearly all actives have a fitted effect of over 50% in size. In a few lines: (§2)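 Luminescence generated by NanoLuc from substrate produced by living HEK293 cells served as the viability signal. Each value reflects the reading at its stated time point during continuous 40 h compound exposure at 37 C.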
Experiment [8] is described as follows: A CellTox Green Cytotoxicity Assay to monitor cytotoxicity in HEK293 cells - 0 hour (AID 1224869). Further: nearly all actives have a fitted effect of over 50% in size. Summed up: (§3)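 HEK293 cells, 600/well, were preincubated 5 hours and then exposed to compounds at 37 C for up to 40 hours. A cell-impermeant cyanine dye staining dead-cell DNA was read by fluorescence at 0, 8, 16, 24, 32 and 40 h time points.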
A short description of experiment [9]: A CellTox Green Cytotoxicity Assay to monitor cytotoxicity in HEK293 cells - 40 hour (AID 1224871). Further: nearly all actives have a fitted effect of over 45% in size. In a few lines:
as §3

Experiment [10] can be described thus: qHTS RealTime-Glo MT Cell Viability Assay in HEK293 cells - 16 hour (AID 1224872). Summed up:
as §2

Experiment [11] is described as follows: qHTS RealTime-Glo MT Cell Viability Assay in HepG2 cells - 8 hour (AID 1224873). Further: nearly all actives have a fitted effect of over 55% in size. In a few lines:
(§4)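 Real-time viability: cells seeded at 600 per well together with NanoLuc and cell-permeant prosubstrate, compounds added after 5 h incubation. Luminescence tracked at 0, 8, 16, 24, 32 and 40 h of exposure.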

A short description of experiment [12]: A CellTox Green Cytotoxicity Assay to monitor cytotoxicity in HEK293 cells - 24 hour (AID 1224875). Further: nearly all actives have a fitted effect of over 45% in size. In a few lines:
as §3

Experiment [13] is described as follows: A CellTox Green Cytotoxicity Assay to monitor cytotoxicity in HepG2 cells - 16 hour (AID 1224876). Further: nearly all actives have a fitted effect of over 45% in size. In a few lines:
(§5)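 HepG2 cells, 600/well, preincubated 5 h with CellTox Green dye, then exposed to Tox21 compounds in DMSO at 37 C for up to 40 h. Dead-cell DNA fluorescence read at the indicated time point.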

Experiment [14] can be described thus: qHTS RealTime-Glo MT Cell Viability Assay in HepG2 cells - 32 hour (AID 1224877). Further: nearly all actives have a fitted effect of over 55% in size. Summed up:
as §1

A short description of experiment [15]: A CellTox Green Cytotoxicity Assay to monitor cytotoxicity in HepG2 cells - 24 hour (AID 1224878). Further: nearly all actives have a fitted effect of over 45% in size. In a few lines:
as §5

Experiment [16] is described as follows: A CellTox Green Cytotoxicity Assay to monitor cytotoxicity in HepG2 cells - 40 hour (AID 1224879). Further: nearly all actives have a fitted effect of over 40% in size. In a few lines:
as §5

Experiment [17] is described as follows: qHTS RealTime-Glo MT Cell Viability Assay in HEK293 cells - 0 hour (AID 1224880). Further: nearly all actives have a fitted effect of over 45% in size. Further: potency means the concentration at half of the fitted maximal effect. In a few lines: (§6)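 600 cells/well were plated with the nonlytic NanoLuc/prosubstrate reagent, pre-incubated 5 h, then given 23 nL of compound in DMSO. Incubation at 37 C for 40 h, with luminescence from viable-cell-reduced substrate read repeatedly from 0 h.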
Experiment [18] in a line: A CellTox Green Cytotoxicity Assay to monitor cytotoxicity in HEK293 cells - 32 hour (AID 1224881). Further: nearly all actives have a fitted effect of over 40% in size. Summed up:
as §3

The nature of experiment [19]: qHTS RealTime-Glo MT Cell Viability Assay in HepG2 cells - 40 hour (AID 1224870). Further: nearly all actives have a fitted effect of over 50% in size. Summed up:
as §4

Experiment [20] is described as follows: qHTS RealTime-Glo MT Cell Viability Assay in HEK293 cells - 40 hour (AID 1224874). Further: nearly all actives have a fitted effect of over 50% in size. Particulars: RealTime-Glo luminescence; max response: stronger effect = lower value. In a few lines: as §6

Molecules are shown by their SMILES. A number with no mark means an inactive call. Inconclusive results are not listed. Calls of active or inactive are those of the source. Unless noted, the call rests on the fitted dose curve; in most records, active means well fitted curve in the direction sought with a large enough effect in the repeat runs; inconclusive means weak or mixed curves; inactive means no such curve, though single readings can be large; an effect the other way counts as inactive or inconclusive.
On the % scale 0 is the no-effect control and ±100 the full control effect.

As to `C=CC(C)=O`, the Potency entry in experiment [1], in experiment [3], in experiment [4], in [6], in [7] and in experiment [8] was “inactive” throughout. Moreover, the Potency result in experiment [9], in experiment [10], in [11], in experiment [12], in experiment [13] and in [14] was “inactive” each time. The Potency result in [15], in experiment [16], in [17] and in experiment [18] was “inactive” in each case. Besides, in experiment [2], the call was inactive. Also, the activity change, positive = activation in experiment [5] was -0.611%.
As to `O=C1CN=C(c2ccccc2)c2cc(Cl)ccc2N1CC1CC1`, the Potency result in [1], in [6], in experiment [8], in experiment [19], in [9] and in [11] was “inactive” each time. The Potency entry in experiment [12], in experiment [13], in [14], in experiment [15], in [16] and in experiment [18] was “inactive” each time. In addition, in [2], the compound was called inactive. Also, the Potency in experiment [3] is 94.2 µM (active); in [4] it was 51 µM (active); in experiment [17], 16.3 µM (active). The activity change, positive = activation in [5] is -41.3%.
Regarding `O=C1NCN(c2ccccc2)C12CCN(CCCOc1ccc(F)cc1)CC2`, the Potency entry in experiment [1], in experiment [3], in experiment [4], in experiment [8], in experiment [19] and in experiment [11] was “inactive” each time. The Potency result in experiment [12], in [13], in experiment [14], in experiment [17] and in experiment [18] was “inactive” in each case. Further, the compound was called inactive in [2]. For the same compound, the activity change, positive = activation in experiment [5] was -8.92% [at 42.5 µM].
For `ClCC(Br)CBr` (stereo unspecified), the Potency result in [1], in [3], in [6], in experiment [7], in experiment [8] and in experiment [19] was “inactive” in each case. Also, the Potency entry in [9], in experiment [10], in [11], in experiment [12], in experiment [13] and in experiment [14] was “inactive” throughout. Moreover, the Potency entry in experiment [15], in experiment [16] and in experiment [17] was “inactive” in each case. Further, the compound was classed as inactive in experiment [2]. Moreover, in experiment [20], the max response is 14.6%.
For `COC1=CC(=O)O[C@@H](CCc2ccccc2)C1`, the Potency result in [1], in experiment [3], in experiment [6], in experiment [7], in experiment [8] and in [9] was “inactive” throughout. In addition, the Potency result in [10], in experiment [11], in experiment [12], in experiment [13], in experiment [14] and in [15] was “inactive” throughout. Besides, the Potency entry in experiment [16] and in [18] was “inactive” throughout. Moreover, in experiment [2], the call was inactive. In addition, the activity change, positive = activation in experiment [5] was -29.7%.
Turning to `COP(=S)(OC)Oc1ccc([N+](=O)[O-])cc1Cl`, the Potency result in [1], in experiment [3], in [6], in experiment [7], in experiment [8] and in experiment [19] was “inactive” each time. The Potency entry in experiment [9], in [11], in experiment [12], in experiment [13], in experiment [14] and in [15] was “inactive” in each case. The Potency entry in experiment [16], in [17] and in [18] was “inactive” each time. Also, the outcome in experiment [2] was inactive. Moreover, the activity change, positive = activation in experiment [5] is -29.5%. In experiment [20], the max response is -20.6%.
Take `CC(O)(CS(=O)(=O)c1ccc(F)cc1)C(=O)Nc1ccc(C#N)c(C(F)(F)F)c1` (stereo unspecified): the Potency entry in experiment [1], in experiment [8], in experiment [12], in experiment [13], in experiment [15] and in [16] was “inactive” in each case. In addition, in [18], the Potency result is “inactive”. The outcome in experiment [2] was inactive. For the same compound, the Potency in experiment [3] is 41.6 µM (active). For the same compound, the activity change, positive = activation in experiment [5] is -29.9% [at 42.5 µM].
With `CC1Sc2c(C(=O)O)c(=O)c3cc(F)c(N4CCNCC4)cc3n21` (stereo unspecified), the Potency result in experiment [1], in [3], in [4], in [6], in experiment [7] and in [8] was “inactive” in each case. Moreover, the Potency entry in [9], in [10], in [11], in experiment [12], in experiment [13] and in experiment [14] was “inactive” each time. The Potency entry in [15], in experiment [16] and in experiment [17] was “inactive” throughout. The result in [2] was inactive. For the same compound, the activity change, positive = activation in experiment [5] is 11.7% [at 42.5 µM].
